# How the values were obtained:
# Experiment in all cases: universal protein binding microarray (PBM); transcription factors of Arabidopsis thaliana; high values mean tight binding
# GST-NTL6(1-168) = GST-NTL6(1-168) (Arabidopsis thaliana, UniProt Q9SCK6 1-168); conditions: protein: recombinant; tags: GST; chain copies: 2; dsDNA, one strand shown
# Summary of the method: (§1)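 GST-tagged proteins (NAC-domain, full-length or DNA-binding-domain) were induced in cells, with zinc acetate supplied for zinc-finger proteins, then purified on glutathione–Sepharose 4B. Each was tested in duplicate at 200 to 500 nM final on custom all-10-mer Agilent 4 × 180K arrays rendered double-stranded by primer extension. The binding value is the normalised enrichment score (E-score) across gapped and ungapped 8-mers.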
# GST-ANAC019 NAC domain = target: T1, GST-ANAC019 NAC domain (Arabidopsis thaliana, UniProt Q9C932 14-162); conditions: protein: recombinant; tags: GST; chain copies: 2; dsDNA, one strand shown
# T1 sequence: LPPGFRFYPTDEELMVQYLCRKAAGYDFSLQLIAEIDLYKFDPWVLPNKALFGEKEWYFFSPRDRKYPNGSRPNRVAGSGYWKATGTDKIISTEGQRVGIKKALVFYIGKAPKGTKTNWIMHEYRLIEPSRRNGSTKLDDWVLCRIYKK
# Summary of the method: as §1
# GST-NTL8 NAC domain = target: T2, GST-NTL8 NAC domain (Arabidopsis thaliana, UniProt Q9XIN7 14-156); conditions: protein: recombinant; tags: GST; chain copies: 2; dsDNA, one strand shown
# T2 sequence: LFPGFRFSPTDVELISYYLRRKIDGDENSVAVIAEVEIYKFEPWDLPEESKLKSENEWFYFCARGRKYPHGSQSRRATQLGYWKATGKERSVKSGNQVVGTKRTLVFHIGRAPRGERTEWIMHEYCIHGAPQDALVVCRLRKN
# Summary of the method: as §1
# GST-VND7 NAC domain = target: T3, GST-VND7 NAC domain (Arabidopsis thaliana, UniProt Q9C8W9 9-158); conditions: protein: recombinant; tags: GST; chain copies: 2; dsDNA, one strand shown
# T3 sequence: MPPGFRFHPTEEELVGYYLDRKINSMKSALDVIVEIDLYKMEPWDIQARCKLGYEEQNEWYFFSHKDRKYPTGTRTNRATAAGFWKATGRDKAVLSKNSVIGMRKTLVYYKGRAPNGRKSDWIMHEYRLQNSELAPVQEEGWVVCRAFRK
# Summary of the method: as §1
# GST-ANAC055(1-171) = target: T4, GST-ANAC055(1-171) (Arabidopsis thaliana, UniProt Q9LDY8 1-171); conditions: protein: recombinant; tags: GST; chain copies: 2; dsDNA, one strand shown
# T4 sequence: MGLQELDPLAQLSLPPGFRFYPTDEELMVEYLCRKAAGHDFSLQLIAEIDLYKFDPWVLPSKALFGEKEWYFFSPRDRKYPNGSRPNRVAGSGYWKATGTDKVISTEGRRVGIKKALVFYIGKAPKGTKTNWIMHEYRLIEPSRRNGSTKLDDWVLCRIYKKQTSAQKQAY
# Summary of the method: as §1
# GST-VND3 NAC domain = target: T5, GST-VND3 NAC domain (Arabidopsis thaliana, UniProt Q9FH59 12-162); conditions: protein: recombinant; tags: GST; chain copies: 2; dsDNA, one strand shown
# T5 sequence: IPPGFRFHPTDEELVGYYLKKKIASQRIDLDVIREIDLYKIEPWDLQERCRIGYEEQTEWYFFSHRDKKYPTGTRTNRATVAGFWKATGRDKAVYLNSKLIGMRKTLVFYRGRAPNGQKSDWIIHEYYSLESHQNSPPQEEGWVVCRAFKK
# Summary of the method: as §1
# GST-WRKY1(266-371) = GST-WRKY1(266-371) (Arabidopsis thaliana, UniProt Q9SI37 266-371); conditions: protein: recombinant; tags: GST; dsDNA, one strand shown
# Summary of the method: as §1
# GST-ANAC092(1-176) = target: T6, GST-ANAC092(1-176) (Arabidopsis thaliana, UniProt Q9FKA0 1-176); conditions: protein: recombinant; tags: GST; chain copies: 2; dsDNA, one strand shown
# T6 sequence: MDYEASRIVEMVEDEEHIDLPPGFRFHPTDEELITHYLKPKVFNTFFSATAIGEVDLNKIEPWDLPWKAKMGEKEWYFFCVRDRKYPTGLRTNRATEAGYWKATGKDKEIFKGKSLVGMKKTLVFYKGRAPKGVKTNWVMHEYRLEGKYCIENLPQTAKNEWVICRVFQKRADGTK
# Summary of the method: as §1
# GST-ATAF1 NAC domain = target: T7, GST-ATAF1 NAC domain (Arabidopsis thaliana, UniProt Q39013 7-158); conditions: protein: recombinant; tags: GST; chain copies: 2; dsDNA, one strand shown
# T7 sequence: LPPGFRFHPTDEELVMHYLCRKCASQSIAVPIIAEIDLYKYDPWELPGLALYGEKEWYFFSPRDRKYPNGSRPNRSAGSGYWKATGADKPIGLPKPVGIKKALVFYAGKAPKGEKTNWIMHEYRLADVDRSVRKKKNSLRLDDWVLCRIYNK
# Summary of the method: as §1
# GST-NAP(1-166) = target: T8, GST-NAP(1-166) (Arabidopsis thaliana, UniProt O49255 1-166); conditions: protein: recombinant; tags: GST; chain copies: 2; dsDNA, one strand shown
# T8 sequence: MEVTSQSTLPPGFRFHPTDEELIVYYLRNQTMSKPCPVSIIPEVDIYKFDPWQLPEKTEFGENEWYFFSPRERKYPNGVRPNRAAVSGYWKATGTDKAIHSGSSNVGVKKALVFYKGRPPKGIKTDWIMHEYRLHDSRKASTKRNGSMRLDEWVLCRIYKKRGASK
# Summary of the method: as §1
# [1] = target: T9, GST-ANAC092(1-285) full length (Arabidopsis thaliana, UniProt Q9FKA0 1-285); conditions: protein: recombinant; tags: GST; chain copies: 2; dsDNA, one strand shown
# T9 sequence: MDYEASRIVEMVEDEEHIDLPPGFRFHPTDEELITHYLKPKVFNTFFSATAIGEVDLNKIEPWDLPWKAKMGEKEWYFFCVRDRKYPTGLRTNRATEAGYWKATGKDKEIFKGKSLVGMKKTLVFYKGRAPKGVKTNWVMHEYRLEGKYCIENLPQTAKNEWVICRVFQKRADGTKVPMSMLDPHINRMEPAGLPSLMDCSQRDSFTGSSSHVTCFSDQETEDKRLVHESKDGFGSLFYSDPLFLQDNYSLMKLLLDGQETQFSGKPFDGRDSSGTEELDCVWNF
# Summary of the method: as §1
# GST-NST2(1-184) = target: T10, GST-NST2(1-184) (Arabidopsis thaliana, UniProt Q9M274 1-184); conditions: protein: recombinant; tags: GST; chain copies: 2; dsDNA, one strand shown
# T10 sequence: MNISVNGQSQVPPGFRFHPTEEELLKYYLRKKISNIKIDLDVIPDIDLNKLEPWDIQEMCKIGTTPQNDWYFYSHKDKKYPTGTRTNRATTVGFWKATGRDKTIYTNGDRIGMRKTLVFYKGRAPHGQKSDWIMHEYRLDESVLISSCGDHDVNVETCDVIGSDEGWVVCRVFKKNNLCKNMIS
# Summary of the method: as §1
# Chain of GST-NTL6(1-168) (Q9SCK6 1-168): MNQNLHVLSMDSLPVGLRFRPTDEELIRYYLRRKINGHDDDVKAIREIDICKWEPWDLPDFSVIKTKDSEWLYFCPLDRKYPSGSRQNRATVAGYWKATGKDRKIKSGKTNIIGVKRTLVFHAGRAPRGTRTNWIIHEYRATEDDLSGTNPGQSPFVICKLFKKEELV
# Chain of GST-WRKY1(266-371) (Q9SI37 266-371): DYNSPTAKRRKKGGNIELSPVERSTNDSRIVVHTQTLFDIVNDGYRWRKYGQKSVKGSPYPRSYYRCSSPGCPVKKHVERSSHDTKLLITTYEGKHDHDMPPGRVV
sequence,measurement,setting,value
ATTCCCTC,binding signal,GST-NTL6(1-168),0.115 E-score
same,binding signal,GST-ANAC019 NAC domain,0.0664 E-score
same,binding signal,GST-NTL8 NAC domain,0.421 E-score
same,binding signal,GST-VND7 NAC domain,0.0536 E-score
TATGGTCA,binding signal,GST-ANAC055(1-171),0.0561 E-score
same,binding signal,GST-VND3 NAC domain,0.0521 E-score
same,binding signal,GST-WRKY1(266-371),0.428 E-score
AGAGGTAA,binding signal,GST-ANAC092(1-176),0.145 E-score
same,binding signal,GST-NTL6(1-168),0.237 E-score
same,binding signal,GST-ANAC019 NAC domain,0.0713 E-score
same,binding signal,GST-ANAC055(1-171),0.0996 E-score
same,binding signal,GST-ATAF1 NAC domain,0.106 E-score
same,binding signal,GST-NAP(1-166),0.0742 E-score
same,binding signal,GST-NTL8 NAC domain,0.427 E-score
same,binding signal,GST-VND3 NAC domain,0.0836 E-score
AAGTTGAC,binding signal,GST-ANAC055(1-171),0.0649 E-score
same,binding signal,GST-ATAF1 NAC domain,0.0834 E-score
same,binding signal,GST-VND7 NAC domain,0.0703 E-score
same,binding signal,GST-WRKY1(266-371),0.476 E-score
AGTCTGAC,binding signal,GST-ANAC019 NAC domain,0.0699 E-score
same,binding signal,GST-ANAC055(1-171),0.0555 E-score
same,binding signal,GST-NAP(1-166),0.0965 E-score
same,binding signal,GST-VND7 NAC domain,0.0919 E-score
same,binding signal,GST-WRKY1(266-371),0.422 E-score
CGGTTGAC,binding signal,GST-WRKY1(266-371),0.475 E-score
ATAAGTCA,binding signal,GST-NTL6(1-168),0.161 E-score
same,binding signal,[1],0.101 E-score
same,binding signal,GST-VND3 NAC domain,0.105 E-score
same,binding signal,GST-WRKY1(266-371),0.443 E-score
AGTCAAAT,binding signal,GST-ATAF1 NAC domain,0.213 E-score
same,binding signal,GST-NAP(1-166),0.113 E-score
same,binding signal,GST-VND7 NAC domain,0.152 E-score
same,binding signal,GST-WRKY1(266-371),0.476 E-score
AGAAAGTC,binding signal,GST-ANAC019 NAC domain,0.0754 E-score
same,binding signal,GST-ANAC055(1-171),0.0896 E-score
same,binding signal,GST-ATAF1 NAC domain,0.103 E-score
same,binding signal,GST-NTL8 NAC domain,0.0673 E-score
same,binding signal,GST-VND3 NAC domain,0.0756 E-score
same,binding signal,GST-WRKY1(266-371),0.407 E-score
TAGTCAGA,binding signal,GST-ATAF1 NAC domain,0.0564 E-score
same,binding signal,GST-VND3 NAC domain,0.065 E-score
same,binding signal,GST-WRKY1(266-371),0.428 E-score
AAAAAGTC,binding signal,GST-ANAC019 NAC domain,0.0791 E-score
same,binding signal,GST-ANAC055(1-171),0.209 E-score
same,binding signal,GST-ATAF1 NAC domain,0.184 E-score
same,binding signal,GST-NST2(1-184),0.122 E-score
same,binding signal,GST-NTL8 NAC domain,0.0525 E-score
same,binding signal,GST-VND3 NAC domain,0.0942 E-score
same,binding signal,GST-WRKY1(266-371),0.426 E-score
TAGTCAAA,binding signal,GST-ANAC055(1-171),0.136 E-score
same,binding signal,GST-ATAF1 NAC domain,0.272 E-score
same,binding signal,GST-VND3 NAC domain,0.105 E-score
same,binding signal,GST-WRKY1(266-371),0.477 E-score
GACCGGAA,binding signal,GST-ANAC092(1-176),0.0538 E-score
same,binding signal,GST-ANAC019 NAC domain,0.213 E-score
same,binding signal,GST-ANAC055(1-171),0.0745 E-score
same,binding signal,GST-NTL8 NAC domain,0.0847 E-score
same,binding signal,GST-VND7 NAC domain,0.0568 E-score
same,binding signal,GST-WRKY1(266-371),0.404 E-score
AGTCTTTG,binding signal,GST-ANAC092(1-176),0.0553 E-score
same,binding signal,GST-NTL6(1-168),0.0583 E-score
same,binding signal,GST-ANAC019 NAC domain,0.0679 E-score
same,binding signal,GST-ANAC055(1-171),0.0944 E-score
same,binding signal,GST-VND7 NAC domain,0.125 E-score
same,binding signal,GST-WRKY1(266-371),0.424 E-score
GGTCATAC,binding signal,GST-NAP(1-166),0.108 E-score
same,binding signal,GST-VND3 NAC domain,0.115 E-score
same,binding signal,GST-WRKY1(266-371),0.421 E-score
GTCAATGA,binding signal,GST-NTL6(1-168),0.0646 E-score
same,binding signal,GST-WRKY1(266-371),0.466 E-score
CTGACCGC,binding signal,GST-ANAC092(1-176),0.0725 E-score
same,binding signal,GST-WRKY1(266-371),0.425 E-score
CTCTTGAC,binding signal,GST-ANAC092(1-176),0.059 E-score
same,binding signal,GST-ANAC019 NAC domain,0.0833 E-score
same,binding signal,GST-ATAF1 NAC domain,0.0783 E-score
same,binding signal,GST-NAP(1-166),0.0978 E-score
same,binding signal,GST-WRKY1(266-371),0.449 E-score
CAGTCAAG,binding signal,GST-ANAC092(1-176),0.051 E-score
same,binding signal,[1],0.063 E-score
same,binding signal,GST-NTL8 NAC domain,0.0503 E-score
same,binding signal,GST-WRKY1(266-371),0.444 E-score
CTAAGTCA,binding signal,GST-NTL6(1-168),0.146 E-score
same,binding signal,GST-WRKY1(266-371),0.413 E-score
GGTTTGAC,binding signal,GST-NTL6(1-168),0.131 E-score
same,binding signal,GST-ANAC019 NAC domain,0.0692 E-score
same,binding signal,GST-ANAC055(1-171),0.162 E-score
same,binding signal,GST-ATAF1 NAC domain,0.171 E-score
same,binding signal,[1],0.116 E-score
same,binding signal,GST-NAP(1-166),0.0603 E-score
same,binding signal,GST-NST2(1-184),0.177 E-score
same,binding signal,GST-WRKY1(266-371),0.483 E-score
AGTCCACG,binding signal,GST-ANAC092(1-176),0.062 E-score
same,binding signal,GST-ANAC019 NAC domain,0.0759 E-score
same,binding signal,GST-WRKY1(266-371),0.438 E-score
